Assay results reported in PubChem BioAssay (NCI).
Compounds without any hit were thinned out: in the full panel of roughly 83,000, 20% have a hit.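 How to read the values: 0–100, growth inhibition (40 = 60% inhibited); 0, no net growth; -100 to 0, cell death (-40 = 40% of starting cells died; -100 = all dead).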 Values without a mark were called inactive. Calls of active or inactive are those of the source. The calls were made as follows: active = growth percent below 10; inactive = the rest.

Tests used:
Experiment in all cases: NCI-60 one-dose screen, 48 h (100 = growth as untreated, 0 = no growth, -100 = all killed)
Conditions in all cases: 10 µM
[1] = tested on: HCT-15 colon
[2] = tested on: HT29 colon
[3] = tested on: SNB-75 CNS
[4] = tested on: SNB-19 CNS
[5] = tested on: U251 CNS
[6] = tested on: PC-3 prostate
[7] = tested on: SK-MEL-5 melanoma
[8] = tested on: UACC-62 melanoma
[9] = tested on: LOX IMVI melanoma
[10] = tested on: SK-MEL-28 melanoma

With `O=[N+]([O-])c1ccc(-c2nc(-c3ccccc3)c(-c3ccccc3)n2-c2ccccc2)cc1` the growth [1] was 12%, the growth [2] was 16.1% and the growth [3] was 80.4%. The growth [4] was 65.9%, the growth [5] was 32.5% and the growth [6] was -6.15% (active). It also gave a growth [7] of 61.9%, a growth [8] of 30.9% and a growth [9] of 18.8%. For the same molecule, the growth [10] was 67.6%.

In the case of `CCCCCCCCCCCCCCCC(=O)N1CCN(C)CC1`, the growth [1] is reported as 73.2%, the growth [2] is reported as 51.1% and the growth [3] is reported as 88.8%. The growth [4] was 105%, the growth [5] was 78.7% and the growth [6] was 68.8%. For the same molecule, the growth [7] was 81.7%, the growth [8] was 88.8% and the growth [9] was -38.1% (active). For the same molecule, the growth [10] was 88.7%.

`COc1cc(-c2cc(-c3cc(OC)c(OC)c(OC)c3)nc3nc(N)[nH]c(=O)c23)ccc1Oc1ccnc2cc(Cl)ccc12` was tested, and the growth [1] was 14.6%, the growth [2] was 104% and the growth [3] was -8.67% (active). For the same molecule, the growth [4] was 59.4%, the growth [5] was 23% and the growth [6] was 25.9%. It also gave a growth [7] of 27%, a growth [8] of 49.8% and a growth [9] of 27.8%. For the same molecule, the growth [10] was 56.9%.

Molecule `CCN(CCCNC(=O)Cc1cc(=O)oc2cc(N(C)C)ccc12)CCNc1ccnc2cc(Cl)ccc12` has a growth [1] of 83.2%, a growth [2] of 18.6% and a growth [3] of 88.6%. The growth [4] was 91.5%, the growth [5] was 58.9% and the growth [6] was 78.7%. It also gave a growth [7] of 76.2%, a growth [8] of 98.7% and a growth [9] of 66.4%. For the same molecule, the growth [10] was 85%.

Work on `COc1ccccc1Cn1cc2c(c1-c1ccccc1)CCc1cnoc1-2` yielded a growth [1] of 36%, a growth [2] of 12.4% and a growth [3] of 15.6%. For the same molecule, the growth [4] was 53.5%, the growth [5] was 39.7% and the growth [6] was 29.9%. The growth [7] was 18.1%, the growth [8] was 50.1% and the growth [9] was 38.1%. For the same molecule, the growth [10] was 58.3%.

For `COc1cc(CSc2nc3ccc(C)cc3c(=O)n2-c2ccccc2)cc(OC)c1OC`, the growth [1] was 30.1%, the growth [2] was 14.3% and the growth [3] was -7.55% (active). It also gave a growth [4] of 57.2%, a growth [5] of 38.5% and a growth [6] of 49.1%. It also gave a growth [7] of 20%, a growth [8] of 20.8% and a growth [9] of 36%. For the same molecule, the growth [10] was 52%.

`CC1(C)CC(=O)c2c(nc3ccc(Cl)cc3c2-c2ccccc2)C1` showed a growth [1] of 81.3%, a growth [2] of 98.6% and a growth [3] of 95.7%. The growth [4] was 90%, the growth [5] was 102% and the growth [6] was 48.7%. For the same molecule, the growth [7] was 73%, the growth [8] was 75.3% and the growth [9] was 93.4%. The growth [10] was 174%.

Work on `Fc1ccc(Nc2ccnc(N3CCN(c4ccnc5cc(Cl)ccc45)CC3)n2)cc1` yielded a growth [1] of 38.4%, a growth [2] of 22.3% and a growth [3] of 74.2%. For the same molecule, the growth [4] was 65.7%, the growth [5] was 47% and the growth [6] was 23%. It also gave a growth [7] of 26%, a growth [8] of 45.3% and a growth [9] of 49.8%. For the same molecule, the growth [10] was 81%.

Work on `COc1ccc(-c2cc(/C=C/C(=O)c3ccc(N)cc3)[nH]n2)cc1OC` yielded a growth [1] of 26%, a growth [2] of 22.6% and a growth [3] of 36.8%. The growth [4] was 51.6%, the growth [5] was 28.5% and the growth [6] was 41.8%. For the same molecule, the growth [7] was 63.4%, the growth [8] was 71.2% and the growth [9] was -45.5% (active). The growth [10] was 41.9%.

Molecule `CCc1cc2n(n1)-c1ncc(C(=O)OC)cc1Oc1ccccc1-2` has a growth [1] of 96.7%, a growth [2] of 112% and a growth [3] of 89.4%. It also gave a growth [4] of 109%, a growth [5] of 94.4% and a growth [6] of 97.5%. The growth [7] was 96.2%, the growth [8] was 102% and the growth [9] was 96.8%. For the same molecule, the growth [10] was 120%.

With `OC(CNC1CCCC1)Cn1c2ccccc2c2ccccc21` (stereo not given) the growth [1] was -37.6% (active), the growth [2] was -0.747% (active) and the growth [3] was 51.5%. The growth [4] was 33.8%, the growth [5] was -34.5% (active) and the growth [6] was 27%. For the same molecule, the growth [7] was -61.6% (active), the growth [8] was -50.9% (active) and the growth [9] was -75.9% (active). For the same molecule, the growth [10] was -60% (active).

`O=[N+]([O-])c1ccc2c(c1)Cc1cc(I)ccc1-2` gave a growth [1] of 108%, a growth [2] of 91.6% and a growth [3] of 106%. It also gave a growth [4] of 109%, a growth [5] of 96% and a growth [6] of 101%. For the same molecule, the growth [7] was 97.1%, the growth [8] was 108% and the growth [9] was 116%. For the same molecule, the growth [10] was 111%.

`COc1ccc(-c2nc3sc(-c4ccccc4)c(-c4ccccc4)n3c2/C=C/c2ccc(F)cc2)cc1` showed a growth [1] of 91.4%, a growth [2] of 94.7% and a growth [3] of 72.3%. It also gave a growth [4] of 108%, a growth [5] of 99.3% and a growth [6] of 61.6%. It also gave a growth [7] of 99.6%, a growth [8] of 82.8% and a growth [9] of 87.1%. It also gave a growth [10] of 109%.

Molecule `O=C(CSc1nnc(-c2ccc(Cl)cc2)o1)c1ccccc1` has a growth [1] of 99%, a growth [2] of 96.1% and a growth [3] of 98.3%. For the same molecule, the growth [4] was 101%, the growth [5] was 96% and the growth [6] was 86.9%. The growth [7] was 91.7%, the growth [8] was 92.4% and the growth [9] was 94.3%. For the same molecule, the growth [10] was 102%.

For `CC(=O)Oc1ccc(C2=Cc3ccc(OC(C)=O)cc3OC2C)cc1` (stereo not given), the growth [1] was 48.4%, the growth [2] was 93.7% and the growth [3] was 49%. For the same molecule, the growth [4] was 85.2%, the growth [5] was 43.3% and the growth [6] was 66.3%. For the same molecule, the growth [7] was 50.2%, the growth [8] was 45% and the growth [9] was 44.4%. For the same molecule, the growth [10] was 62.1%.

`CCc1c(C)[nH]c(=O)c(C(N)=O)c1C#N` was tested, and the growth [1] was 95.4%, the growth [2] was 96.6% and the growth [3] was 99.9%. For the same molecule, the growth [4] was 90.1%, the growth [5] was 99.4% and the growth [6] was 99.4%. It also gave a growth [7] of 103%, a growth [8] of 88.4% and a growth [9] of 109%. It also gave a growth [10] of 114%.

With `O=C1/C(=C/c2cccs2)CCC/C1=C\c1cccs1` the growth [1] was 78.9%, the growth [2] was 73.9% and the growth [3] was 110%. It also gave a growth [4] of 105%, a growth [5] of 83.8% and a growth [6] of 89.6%. It also gave a growth [7] of 83%, a growth [8] of 77% and a growth [9] of 92.4%. The growth [10] was 102%.

Molecule `O=C(O)CN1C(=O)C=CC1=O` has a growth [1] of 100%, a growth [2] of 104% and a growth [3] of 103%. For the same molecule, the growth [4] was 106%, the growth [5] was 102% and the growth [6] was 99.8%. It also gave a growth [7] of 101%, a growth [8] of 103% and a growth [9] of 102%. For the same molecule, the growth [10] was 123%.

For `C/C=C\COc1cc(C)c(Cl)cc1Cl`, the growth [1] was 109%, the growth [2] was 114% and the growth [3] was 88.9%. For the same molecule, the growth [4] was 97.3%, the growth [5] was 94.6% and the growth [6] was 98.5%. It also gave a growth [7] of 99.6%, a growth [8] of 100% and a growth [9] of 106%. The growth [10] was 104%.

For `COc1ccc(C(=O)/C=C/c2cc(-c3ccc(OC)c(OC)c3)n[nH]2)cc1OC`, the growth [1] was -68.1% (active), the growth [2] was -61.1% (active) and the growth [3] was -0.863% (active). For the same molecule, the growth [4] was 2.04% (active), the growth [5] was -94.5% (active) and the growth [6] was -36.2% (active). For the same molecule, the growth [7] was 4.15% (active), the growth [8] was 16.3% and the growth [9] was -86.8% (active). For the same molecule, the growth [10] was -65.5% (active).

For `Cc1nc(N)sc1Sc1nc2ccc(Cl)cc2c(=O)n1-c1ccc(Oc2ccccc2)cc1`, the growth [1] was 55.4%, the growth [2] was 55.9% and the growth [3] was 96%. The growth [4] was 69.4%, the growth [5] was 77.2% and the growth [6] was 48.9%. For the same molecule, the growth [7] was 76.1%, the growth [8] was 63.9% and the growth [9] was 75.5%. It also gave a growth [10] of 95.1%.

In the case of `CCCc1c(CC)c(=N)c2ccccc2n1C`, the growth [1] is reported as 10.7%, the growth [2] is reported as 4.71% (active) and the growth [3] is reported as 73.4%. For the same molecule, the growth [4] was 95.1%, the growth [5] was 43.2% and the growth [6] was 67.4%. For the same molecule, the growth [7] was 19.2%, the growth [8] was -3.76% (active) and the growth [9] was 1.08% (active). For the same molecule, the growth [10] was -80.8% (active).

`Cc1nc2cc(-n3c(-c4ccc(F)cc4)nc4ccccc4c3=O)ccc2n1Cc1ccccc1` was tested, and the growth [1] was 3.41% (active), the growth [2] was -23.8% (active) and the growth [3] was 6.2% (active). The growth [4] was 37.9%, the growth [5] was 9.65% (active) and the growth [6] was 9.75% (active). For the same molecule, the growth [7] was -77% (active), the growth [8] was 0.751% (active) and the growth [9] was 6.97% (active). For the same molecule, the growth [10] was -60.3% (active).

For `CCCCCCCCCCCCCCCCn1cc[n+](C)c1`, the growth [1] was 9.85% (active), the growth [2] was -100% (active) and the growth [3] was -98.6% (active). The growth [4] was -75.9% (active), the growth [5] was -70% (active) and the growth [6] was -69.7% (active). The growth [7] was -95.2% (active), the growth [8] was -94.6% (active) and the growth [9] was -50.4% (active). The growth [10] was -86.2% (active).

Molecule `Cc1ccc(C(=O)O)c(N)c1C` has a growth [1] of 99.7%, a growth [2] of 101% and a growth [3] of 82.6%. The growth [4] was 107%, the growth [5] was 100% and the growth [6] was 94.6%. For the same molecule, the growth [7] was 107%, the growth [8] was 103% and the growth [9] was 93.8%. The growth [10] was 122%.

In the case of `CCSc1nc2c([nH]1)c(=O)n(C)c(=S)n2C`, the growth [1] is reported as 105%, the growth [2] is reported as 109% and the growth [3] is reported as 126%. It also gave a growth [4] of 109%, a growth [5] of 105% and a growth [6] of 101%. For the same molecule, the growth [7] was 119%, the growth [8] was 105% and the growth [9] was 96.9%. For the same molecule, the growth [10] was 128%.

For `COC(=O)[C@]12CC[C@@H](C)[C@H](C)[C@@H]1C1=CC[C@@H]3[C@@]4(C)CC(=O)[C@H](O)[C@@]5(C)COC(=C45)C[C@@]3(C)[C@]1(C)CC2`, the growth [1] was -69.7% (active), the growth [2] was -61.2% (active) and the growth [3] was -32.6% (active). The growth [4] was -54.1% (active), the growth [5] was -88.7% (active) and the growth [6] was -32.3% (active). For the same molecule, the growth [7] was -97.2% (active), the growth [8] was -75.3% (active) and the growth [9] was -80.7% (active). For the same molecule, the growth [10] was -41.8% (active).

Work on `COc1ccc(-c2nnc(COc3ccc(NC(=O)Nc4ccccc4)cc3F)o2)cc1` yielded a growth [1] of 88.2%, a growth [2] of 100% and a growth [3] of 68.2%. It also gave a growth [4] of 86.8%, a growth [5] of 85% and a growth [6] of 65.5%. It also gave a growth [7] of 89%, a growth [8] of 78% and a growth [9] of 89.6%. For the same molecule, the growth [10] was 98.6%.
